{
  "source": "PubChem BioAssay AID488965",
  "about": "(Broad Institute, 2010)",
  "note": "The whole screen tested about 340,000 compounds, of which about 210 (0.062%) were called active. Many of the other results were omitted from the sample, so actives are more common in it than they were. Unmarked numbers belong to inactive results. Rule as the data show it: active = inhibition above about 30% (passing the limit was not always enough); inconclusive = no clear call, values can overlap the other calls.",
  "data": [
    {"test_system": "PvdQ acylase [Pseudomonas aeruginosa LESB58]", "test": "P. aeruginosa PvdQ acylase inhibitors, primary screen, biochemical, fluorescence, plate reader and imaging, single point (AID 488965);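 also: 0% = vehicle neutral wells and 100% = reference inhibitor wells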", "settings": "purified PvdQ acylase, at 10 µM, active compounds read high", "values": [
      {"compound": "COc1ccc(CCN(C)C(=O)C23CC4CC(CC(Cl)(C4)C2)C3)cc1OC", "inhibition": "0.828%"},
      {"compound": "COc1cccc(C2=CC(=O)C[C@H](c3ccc(OC)c(OC)c3)C2)c1", "inhibition": "-0.585%"},
      {"compound": "Cc1ccc(S(=O)(=O)N[C@@H](Cc2ccccc2)C(=O)N2CCC(C(=O)N[C@H](C(=O)O)C(C)O)CC2)cc1", "note": "(stereo partly specified)", "inhibition": "-16.1%"},
      {"compound": "O=C1CN(C(=O)COC(=O)/C=C/c2ccc(F)cc2)c2ccccc2N1", "inhibition": "-0.579%"},
      {"compound": "CC(C)C(=O)Nc1oc(-c2ccccc2)cc1C#N", "inhibition": "7.27%"},
      {"compound": "Cc1cc(C)cc(OCC(=O)NNC(=O)c2cc3ccccc3oc2=O)c1", "inhibition": "-2.78%"},
      {"compound": "Cc1oc(-c2ccccc2Cl)[n+]([O-])c1C", "inhibition": "-3.53%"},
      {"compound": "COc1ccccc1NS(=O)(=O)c1ccc(C)c(C(=O)NCC(c2ccco2)N(C)C)c1", "note": "(stereo unspecified)", "inhibition": "-1.08%"},
      {"compound": "O=C(NCCOc1ccccc1F)Nc1ccc(Br)cc1", "inhibition": "-15.7%"},
      {"compound": "CN1CCN(CC(O)COCc2ccc3c(c2)OCO3)CC1", "note": "(stereo unspecified)", "inhibition": "13.9%"},
      {"compound": "Cc1nc2ccccc2c(=O)n1-c1ccc(F)c(NC(=O)c2cccs2)c1", "inhibition": "4.62%"},
      {"compound": "COc1ccc(NC(=O)C2CCC(CNC(=O)[C@@H]3Cc4ccccc4CN3)CC2)cc1", "note": "(stereo partly specified)", "inhibition": "-2.14%"},
      {"compound": "Cc1ccccc1-n1nc(SCC(=O)O)sc1=S", "inhibition": "-9.08%"},
      {"compound": "CCn1c2ccccc2c2cc(NC(=O)C/C(C)=N/NC(=O)c3ccccc3N)ccc21", "inhibition": "-14.8%"},
      {"compound": "CN(C)c1nnnn1-c1ccc(Cl)cc1", "inhibition": "-0.634%"},
      {"compound": "CC1Cc2ccccc2N1S(=O)(=O)c1ccc(Cl)nc1", "note": "(stereo unspecified)", "inhibition": "24.3%"},
      {"compound": "O=C(NCCc1ccccc1)C1CC1", "inhibition": "11.7%"},
      {"compound": "CC1CCCCC1NCC(=O)Nc1ccccc1C(=O)Nc1ccccc1", "note": "(stereo unspecified)", "inhibition": "-4.86%"},
      {"compound": "Cc1cccn2c(CN(C)C3CCCc4ccccc43)c(C(=O)N3CCOCC3)nc12", "note": "(stereo unspecified)", "inhibition": "-1.38%"},
      {"compound": "C/C(=N\\NS(=O)(=O)c1cccc([N+](=O)[O-])c1)c1cc2ccccc2o1", "inhibition": "12.7%"},
      {"compound": "CCc1ccc(NC(=O)CN2CCC(C(=O)c3ccc(OC)cc3)CC2)cc1", "inhibition": "-11.8%"},
      {"compound": "COc1ccc(N(CC(=O)NC2CCCCCCC2)S(=O)(=O)c2c(C)nn(C)c2C)cc1", "inhibition": "-11.2%"},
      {"compound": "CC[C@]12c3[nH]c4ccc(Cl)cc4c3CCN1C(=O)[C@@H](CC(=O)NCCCOC)C[C@@H]2C(=O)N1CCN(C(=O)c2ccco2)CC1", "inhibition": "-13.8%"},
      {"compound": "CO/N=C/c1cn(-c2ccc(Cl)cc2)nn1", "inhibition": "49% (active)"},
      {"compound": "Cc1ccc(CN2CC(C(=O)N3CCN(S(=O)(=O)c4ccccc4)CC3)CC2=O)cc1", "note": "(stereo unspecified)", "inhibition": "-11.4%"},
      {"compound": "CCOc1ccc(-c2noc(CCC(=O)NC3CCCC3)n2)cc1OC", "inhibition": "3.89%"},
      {"compound": "CC(C)=NN1C(=O)c2ccccc2NC1(C)C", "inhibition": "-15.2%"},
      {"compound": "NC(=O)c1ccc(NC(=O)COC(=O)c2c3c(nc4ccccc24)/C(=C\\c2ccc4c(c2)OCO4)CCC3)cc1", "inhibition": "12.2%"},
      {"compound": "O=C(CNC(=O)OCc1ccccc1)NC1CCCCNC1=O", "note": "(stereo unspecified)", "inhibition": "-2.51%"},
      {"compound": "COc1cc(OC)cc(-c2cc3ccc(F)cc3cn2)c1", "inhibition": "8.09%"},
      {"compound": "Cc1cc(NC(=O)Nc2ccccc2[N+](=O)[O-])no1", "inhibition": "62.7% (active)"},
      {"compound": "CCCCNC(=O)N1CCCC(N(C)CCc2ccc(OC)c(OC)c2)C1", "note": "(stereo unspecified)", "inhibition": "-14.5%"},
      {"compound": "Cn1cccc1C(C#N)c1ccccc1C#N", "note": "(stereo unspecified)", "inhibition": "56.5% (active)"},
      {"compound": "O=C(Nc1ccc(F)cc1)c1cccnc1N1CCOCC1", "inhibition": "-0.858%"},
      {"compound": "CCCC(=O)N1CCN(c2nnc(-c3ccc(C)cc3)c3ccccc23)CC1", "inhibition": "-23.6%"},
      {"compound": "COC(=O)c1c(NC(=O)CN2C(=O)NC(CCc3ccccc3)C2=O)sc2c1CCCCC2", "note": "(stereo unspecified)", "inhibition": "2.45%"},
      {"compound": "c1ccc2cc(CCCc3cc4ccccc4cn3)ncc2c1", "inhibition": "21.2%"},
      {"compound": "CNC[C@H](CC1CCCCC1)NC[C@H](NCCC1CCCC1)[C@H](C)O", "inhibition": "-4.64%"},
      {"compound": "Cc1nnc(SC(C)C(=O)Nc2ccc(S(=O)(=O)NC3CCCCC3)cc2)s1", "note": "(stereo unspecified)", "inhibition": "7.56%"},
      {"compound": "COc1cc(CNC2CCCCC2)c(Br)cc1OC1CCCC1", "inhibition": "-10.3%"},
      {"compound": "Cc1ccc(-c2csc(N3CCN(c4cc5c(cc4Cl)nc(-c4ccncc4)n5CCOCCO)CC3)n2)cc1", "inhibition": "2.95%"},
      {"compound": "COc1ccccc1NC(=O)C(C)OC(=O)CC1CCCC1", "note": "(stereo unspecified)", "inhibition": "-15.2%"},
      {"compound": "O=C(/C=C/c1ccc(Cl)c([N+](=O)[O-])c1)c1ccc(O)cc1", "inhibition": "42% (active)"},
      {"compound": "Cc1nnc(SCC(=O)N(C(C)C)C(C)C)nc1C", "inhibition": "-17%"},
      {"compound": "CN(C)c1ccc(/C=C/C(=O)c2ccc(C(C)(C)C)cc2)cc1[N+](=O)[O-]", "inhibition": "7.14%"},
      {"compound": "CCCC1CC(C)(C(=O)Cn2[nH]c(=O)ccc2=O)OC1=O", "note": "(stereo unspecified)", "inhibition": "-24.8%"},
      {"compound": "Cc1ccc(NC(=O)c2nc[nH]c2C(=O)N2CCCCC2)c(C(=O)c2ccccc2)c1", "inhibition": "6.08%"},
      {"compound": "CC(C)=CCC/C(C)=C/C(=O)O", "inhibition": "-3.82%"},
      {"compound": "CCC1([N+](=O)[O-])COC(c2ccc(C)cc2)OC1", "note": "(stereo unspecified)", "inhibition": "-3.75%"},
      {"compound": "COC(=O)C[n+]1cccc2ccccc21", "inhibition": "-19.7%"},
      {"compound": "CC(NC(=S)NNS(=O)(=O)c1ccc(C(C)(C)C)cc1)c1ccccc1", "note": "(stereo unspecified)", "inhibition": "-8.37%"},
      {"compound": "CSC1=N/C(=C\\C=C\\c2cccs2)C(=O)S1", "inhibition": "93.4% (active)"},
      {"compound": "O=C(NCc1cccc(CNC(=O)Nc2cccc(O)c2)c1)Nc1cccc(O)c1", "inhibition": "8.11%"},
      {"compound": "Cc1ccccc1N1CC(C(=O)Nc2ccc(S(=O)(=O)N3CCCC3)cc2)CC1=O", "note": "(stereo unspecified)", "inhibition": "-17.2%"},
      {"compound": "CC(C)CC(COCc1ccc(Cl)cc1)N1CCN(C(=O)c2ccc(C(F)(F)F)cc2)CCC1=O", "note": "(stereo unspecified)", "inhibition": "-5.2%"},
      {"compound": "Cn1nccc1C(=O)N1CCCC(C(=O)c2ccc(Oc3ccccc3)cc2)C1", "note": "(stereo unspecified)", "inhibition": "-15.6%"},
      {"compound": "CCCCNC1(C#N)CCN(Cc2ccccc2)CC1", "inhibition": "-10.8%"},
      {"compound": "CN(C)c1ccc(/C=C/C(=O)c2ccc(O)cc2)cc1[N+](=O)[O-]", "inhibition": "-3.3%"},
      {"compound": "CC1(C)Cc2cccc(OCC(=O)N3CCN(c4ccc([N+](=O)[O-])cc4)CC3)c2O1", "inhibition": "3.43%"},
      {"compound": "COc1ccc(N(C)C(=O)C2CCN(S(=O)(=O)c3cccc4nsnc34)CC2)cc1", "inhibition": "-10.1%"},
      {"compound": "Cc1cc(C)cc(NC(=O)N(C)Cc2ccccc2)c1", "inhibition": "-16%"},
      {"compound": "CCOC(=O)N1CCC(Nc2c(NCCCN3CCN(CC)CC3)c(=O)c2=O)CC1", "inhibition": "-6.72%"},
      {"compound": "CC(=O)c1ccccc1NC(=O)C1CC(=O)N(c2ccc3c(c2)OCCO3)C1", "note": "(stereo unspecified)", "inhibition": "3.1%"},
      {"compound": "CN1C(C(=O)NCC2CC2)CC2Cn3c(nc4ccccc43)C21", "note": "(stereo unspecified)", "inhibition": "-7.73%"},
      {"compound": "CCOc1cc(/C=C2\\SC(N3CCCC(C)C3)=NC2=O)ccc1O", "note": "(stereo unspecified)", "inhibition": "-6.66%"},
      {"compound": "CC(CNC(=O)Cn1cnc2c(OCc3ccccc3)ncnc21)c1ccccc1", "note": "(stereo unspecified)", "inhibition": "-13.2%"},
      {"compound": "CCOC(=O)N1CCC(=NNC(N)=O)CC1", "inhibition": "5.61%"},
      {"compound": "Cc1ccc(C(=O)Nc2nnc(C3=COCCO3)o2)cc1C", "inhibition": "-6.48%"},
      {"compound": "ONC(=Nc1ccccc1)c1ccccc1Cl", "inhibition": "-2.68%"},
      {"compound": "Cc1ccc(NC(=O)CC2C(=O)N(Cc3ccccc3)C(=S)N2NC(=O)c2cccc(F)c2)c(C)c1", "note": "(stereo unspecified)", "inhibition": "5.2%"},
      {"compound": "O=C1CC(C(=O)O)NC(=S)N1", "note": "(stereo unspecified)", "inhibition": "-11%"},
      {"compound": "O=C(Nc1ccccc1C(=O)N1CCOCC1)c1ccc(CSc2ccccc2)cc1", "inhibition": "-11.3%"},
      {"compound": "COc1ccc(-c2nnc(-c3ccc4ccccc4c3)o2)cc1", "inhibition": "-12.7%"},
      {"compound": "CN1C(C(=O)NCc2ccco2)CC2Cn3c(nc4ccccc43)C21", "note": "(stereo unspecified)", "inhibition": "-1.69%"},
      {"compound": "Cc1ccc(S(=O)(=O)N2CCCCC2)cc1C(=O)N(C)CC(=O)Nc1cccc(F)c1", "inhibition": "2.44%"},
      {"compound": "O=C1C=CC(=O)N1c1ccc(N2CCCCC2)cc1", "inhibition": "-13.5%"},
      {"compound": "Cc1c(NC(=S)NC(=O)CCc2ccccc2)c(=O)n(-c2ccccc2)n1C", "inhibition": "-12.9%"},
      {"compound": "O=C(CN(c1ccccc1)S(=O)(=O)c1ccc(Cl)cc1)Nc1ccccc1C(=O)N1CCCC1", "inhibition": "-7.63%"},
      {"compound": "C[C@@]12C(=O)N(c3cccc(Br)c3)C(=O)N1[C@H](c1ccc(Cl)cc1)[C@@H]1C(=O)N(C3CCCCC3)C(=O)[C@@H]12", "inhibition": "-10.3%"},
      {"compound": "CCOC(=O)C(NC(=O)CC(C)C)(Nc1sc2c(c1C(N)=O)CCCC2)C(F)(F)F", "note": "(stereo unspecified)", "inhibition": "-4.91%"},
      {"compound": "O=C(O)CCC(=O)Nc1ccc(OCC2CCCO2)cc1", "note": "(stereo unspecified)", "inhibition": "-5.22%"},
      {"compound": "COc1ccc(S(=O)(=O)NCC2CCCN(C(=O)c3occc3C)C2)cc1", "note": "(stereo unspecified)", "inhibition": "-11.7%"},
      {"compound": "COc1ccc(N2C(=O)CC(Sc3n[nH]c(-c4ccc(C)cc4)n3)C2=O)cc1", "note": "(stereo unspecified)", "inhibition": "-16%"},
      {"compound": "CCOC(=O)C1CCCN(C(=O)C2CCN(c3nnc(-n4cccc4)s3)CC2)C1", "note": "(stereo unspecified)", "inhibition": "-9.35%"},
      {"compound": "O=C(c1ccc(-c2ccccc2)cc1)C1CCCN(C(=O)c2cncs2)C1", "note": "(stereo unspecified)", "inhibition": "46.5% (active)"},
      {"compound": "CC(C(=O)Nc1ccccc1-c1ccccc1)N1CCOCC1", "note": "(stereo unspecified)", "inhibition": "4.97%"},
      {"compound": "CCn1nnnc1SCC(=O)Nc1ccc(N(C)C)cc1", "inhibition": "-8.46%"},
      {"compound": "CCSc1nc2sc3c(c2c(=O)n1-c1ccc(C)cc1)CCN(C)C3", "inhibition": "-19.4%"},
      {"compound": "O=C(COC(=O)/C=C/c1cccs1)NC1CCCCC1", "inhibition": "-1.95%"},
      {"compound": "COc1ccc(Cn2c(-c3ccc(Cl)cc3)c[n+]3ccccc23)cc1", "inhibition": "-9.83%"},
      {"compound": "COc1ccccc1C(=O)N(Cc1ccc(C)o1)C1CCS(=O)(=O)C1", "note": "(stereo unspecified)", "inhibition": "-16.8%"}
    ]}
  ]
}
